Assay [1] has as its target T1, Serine/threonine-protein kinase TBK1 (Homo sapiens) (UniProt Q9UHD2).
T1 sequence (whole entry): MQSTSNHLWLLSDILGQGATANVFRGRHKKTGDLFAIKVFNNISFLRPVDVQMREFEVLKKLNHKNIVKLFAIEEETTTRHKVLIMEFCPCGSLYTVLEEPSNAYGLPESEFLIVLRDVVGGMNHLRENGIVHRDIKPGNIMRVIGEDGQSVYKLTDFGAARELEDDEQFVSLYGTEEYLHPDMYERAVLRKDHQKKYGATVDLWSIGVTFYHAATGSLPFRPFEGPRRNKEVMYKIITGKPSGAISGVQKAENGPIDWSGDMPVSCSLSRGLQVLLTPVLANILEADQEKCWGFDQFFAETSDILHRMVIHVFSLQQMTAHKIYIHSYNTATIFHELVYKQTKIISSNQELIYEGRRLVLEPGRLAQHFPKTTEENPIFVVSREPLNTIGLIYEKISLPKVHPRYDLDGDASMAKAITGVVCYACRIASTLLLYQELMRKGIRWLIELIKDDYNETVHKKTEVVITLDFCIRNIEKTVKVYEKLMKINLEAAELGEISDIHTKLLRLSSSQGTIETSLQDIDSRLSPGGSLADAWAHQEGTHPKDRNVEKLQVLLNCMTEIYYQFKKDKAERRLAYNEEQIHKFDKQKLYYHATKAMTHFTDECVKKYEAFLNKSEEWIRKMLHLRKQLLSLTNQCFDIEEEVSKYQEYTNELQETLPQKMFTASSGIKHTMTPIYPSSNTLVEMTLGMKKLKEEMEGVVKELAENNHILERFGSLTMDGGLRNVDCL
As to conditions: at 10 µM.

The target of assay [2] is T2, TGF-beta receptor type-1 (Homo sapiens) (UniProt P36897).
T2 sequence (whole entry): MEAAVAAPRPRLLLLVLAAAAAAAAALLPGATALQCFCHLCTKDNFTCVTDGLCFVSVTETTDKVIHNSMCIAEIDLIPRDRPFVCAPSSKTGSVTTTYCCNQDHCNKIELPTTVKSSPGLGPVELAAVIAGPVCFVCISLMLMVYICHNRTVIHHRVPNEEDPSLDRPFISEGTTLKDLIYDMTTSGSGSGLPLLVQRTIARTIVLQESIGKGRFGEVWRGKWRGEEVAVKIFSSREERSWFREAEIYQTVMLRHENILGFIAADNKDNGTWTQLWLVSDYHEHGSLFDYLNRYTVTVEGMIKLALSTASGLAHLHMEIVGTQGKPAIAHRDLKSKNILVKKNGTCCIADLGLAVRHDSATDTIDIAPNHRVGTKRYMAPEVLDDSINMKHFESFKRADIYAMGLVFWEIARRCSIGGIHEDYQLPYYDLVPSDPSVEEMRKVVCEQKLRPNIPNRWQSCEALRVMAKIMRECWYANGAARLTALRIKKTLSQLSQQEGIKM
As to conditions: at 1 µM.

The target in assay [3] is T2, TGF-beta receptor type-1 (Homo sapiens). As to conditions: at 10 µM.
Assay [4] has as its target Insulin-like growth factor 1 receptor (Homo sapiens) (UniProt P08069). As to conditions: at 1 µM.
Assay [5] shares this target. As to conditions: at 10 µM.
Assay [6] deals with T3, Inhibitor of nuclear factor kappa-B kinase subunit alpha (Homo sapiens) (UniProt O15111).
T3 sequence (whole entry): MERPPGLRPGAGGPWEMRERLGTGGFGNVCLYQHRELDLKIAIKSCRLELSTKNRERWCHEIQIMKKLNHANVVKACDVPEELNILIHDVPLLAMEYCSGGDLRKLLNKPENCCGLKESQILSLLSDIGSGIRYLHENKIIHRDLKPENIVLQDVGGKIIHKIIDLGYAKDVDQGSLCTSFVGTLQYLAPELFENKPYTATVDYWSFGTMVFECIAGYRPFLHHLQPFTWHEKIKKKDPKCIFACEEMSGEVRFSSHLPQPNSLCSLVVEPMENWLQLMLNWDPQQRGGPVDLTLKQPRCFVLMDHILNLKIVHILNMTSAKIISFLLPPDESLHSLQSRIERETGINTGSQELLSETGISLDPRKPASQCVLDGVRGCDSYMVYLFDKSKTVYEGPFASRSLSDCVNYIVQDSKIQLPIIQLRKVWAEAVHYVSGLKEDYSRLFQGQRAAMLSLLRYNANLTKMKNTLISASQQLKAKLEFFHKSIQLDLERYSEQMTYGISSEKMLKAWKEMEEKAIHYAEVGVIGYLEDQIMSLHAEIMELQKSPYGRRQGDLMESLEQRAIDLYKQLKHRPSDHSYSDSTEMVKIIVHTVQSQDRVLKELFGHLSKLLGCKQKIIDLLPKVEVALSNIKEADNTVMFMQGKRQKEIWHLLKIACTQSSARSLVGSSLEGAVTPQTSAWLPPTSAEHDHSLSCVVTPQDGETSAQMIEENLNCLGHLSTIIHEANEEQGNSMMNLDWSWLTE
As to conditions: at 1 µM.

The target in assay [7] is T3, Inhibitor of nuclear factor kappa-B kinase subunit alpha (Homo sapiens). As to conditions: at 10 µM.
Assay [8] has as its target T4, Inhibitor of nuclear factor kappa-B kinase subunit beta (Homo sapiens) (UniProt O14920).
T4 sequence (whole entry): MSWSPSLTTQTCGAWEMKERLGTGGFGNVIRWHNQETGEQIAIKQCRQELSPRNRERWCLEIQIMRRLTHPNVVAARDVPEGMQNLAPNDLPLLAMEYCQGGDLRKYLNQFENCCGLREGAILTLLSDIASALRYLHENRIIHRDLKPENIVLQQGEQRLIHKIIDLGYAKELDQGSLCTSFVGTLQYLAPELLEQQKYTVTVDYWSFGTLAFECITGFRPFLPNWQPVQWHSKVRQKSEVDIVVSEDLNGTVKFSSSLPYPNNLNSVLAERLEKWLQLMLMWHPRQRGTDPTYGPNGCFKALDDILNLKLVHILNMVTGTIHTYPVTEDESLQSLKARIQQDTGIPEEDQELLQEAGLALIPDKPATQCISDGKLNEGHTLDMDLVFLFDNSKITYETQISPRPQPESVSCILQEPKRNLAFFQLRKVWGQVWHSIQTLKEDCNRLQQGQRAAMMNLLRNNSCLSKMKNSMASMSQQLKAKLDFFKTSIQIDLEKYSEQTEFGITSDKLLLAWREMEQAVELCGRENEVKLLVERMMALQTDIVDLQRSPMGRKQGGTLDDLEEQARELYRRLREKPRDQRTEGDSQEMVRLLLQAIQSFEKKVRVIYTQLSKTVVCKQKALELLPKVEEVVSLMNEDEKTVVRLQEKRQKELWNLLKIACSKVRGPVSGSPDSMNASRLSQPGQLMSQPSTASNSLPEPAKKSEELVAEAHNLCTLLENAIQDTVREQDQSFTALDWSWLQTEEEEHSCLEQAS
As to conditions: at 1 µM.

In assay [9] the target is T4, Inhibitor of nuclear factor kappa-B kinase subunit beta (Homo sapiens). As to conditions: at 10 µM.
The target in assay [10] is Insulin receptor (Homo sapiens) (UniProt P06213). As to conditions: at 1 µM.
Sequence of Insulin receptor (Homo sapiens) (P06213 28-758 limits assumed): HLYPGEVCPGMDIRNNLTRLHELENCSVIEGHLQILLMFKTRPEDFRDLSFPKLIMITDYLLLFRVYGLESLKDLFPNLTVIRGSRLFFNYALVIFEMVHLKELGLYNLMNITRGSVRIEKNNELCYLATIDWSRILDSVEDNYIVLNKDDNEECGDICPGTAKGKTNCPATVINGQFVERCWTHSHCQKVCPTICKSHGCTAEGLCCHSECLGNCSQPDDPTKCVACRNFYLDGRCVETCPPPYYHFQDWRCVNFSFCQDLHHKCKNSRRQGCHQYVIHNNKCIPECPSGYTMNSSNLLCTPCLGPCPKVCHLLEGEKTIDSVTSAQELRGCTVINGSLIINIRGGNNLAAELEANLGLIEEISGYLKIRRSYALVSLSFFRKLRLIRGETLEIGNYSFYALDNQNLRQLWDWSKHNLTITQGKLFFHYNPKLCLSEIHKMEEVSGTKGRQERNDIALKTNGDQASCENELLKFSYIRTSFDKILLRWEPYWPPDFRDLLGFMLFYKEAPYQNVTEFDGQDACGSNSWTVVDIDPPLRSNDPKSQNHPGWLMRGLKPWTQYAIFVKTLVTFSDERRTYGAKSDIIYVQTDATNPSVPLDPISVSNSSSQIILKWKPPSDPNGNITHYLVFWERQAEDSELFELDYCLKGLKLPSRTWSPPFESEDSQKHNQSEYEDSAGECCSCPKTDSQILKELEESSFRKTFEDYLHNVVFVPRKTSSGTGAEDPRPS
Sequence of Insulin receptor (Homo sapiens) (P06213 763-1382 limits assumed): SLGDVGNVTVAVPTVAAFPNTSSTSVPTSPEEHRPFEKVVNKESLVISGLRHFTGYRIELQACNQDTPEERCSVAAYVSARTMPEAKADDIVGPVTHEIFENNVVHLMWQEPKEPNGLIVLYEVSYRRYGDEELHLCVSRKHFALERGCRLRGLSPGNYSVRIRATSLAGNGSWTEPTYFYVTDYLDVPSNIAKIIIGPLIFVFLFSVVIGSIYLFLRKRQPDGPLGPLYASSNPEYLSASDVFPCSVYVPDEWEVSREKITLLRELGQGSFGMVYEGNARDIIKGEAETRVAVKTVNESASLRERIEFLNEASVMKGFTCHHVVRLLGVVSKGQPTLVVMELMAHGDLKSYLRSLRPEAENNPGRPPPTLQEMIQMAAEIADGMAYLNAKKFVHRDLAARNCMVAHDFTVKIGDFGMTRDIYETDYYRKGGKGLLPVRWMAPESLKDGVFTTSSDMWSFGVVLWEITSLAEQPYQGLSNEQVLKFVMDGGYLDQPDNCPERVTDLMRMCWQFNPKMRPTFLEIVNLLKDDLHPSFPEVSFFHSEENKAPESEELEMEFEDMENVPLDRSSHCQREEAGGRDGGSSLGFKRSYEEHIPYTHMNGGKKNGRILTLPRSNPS

Sequence of Insulin-like growth factor 1 receptor (Homo sapiens) (P08069 31-736 limits assumed): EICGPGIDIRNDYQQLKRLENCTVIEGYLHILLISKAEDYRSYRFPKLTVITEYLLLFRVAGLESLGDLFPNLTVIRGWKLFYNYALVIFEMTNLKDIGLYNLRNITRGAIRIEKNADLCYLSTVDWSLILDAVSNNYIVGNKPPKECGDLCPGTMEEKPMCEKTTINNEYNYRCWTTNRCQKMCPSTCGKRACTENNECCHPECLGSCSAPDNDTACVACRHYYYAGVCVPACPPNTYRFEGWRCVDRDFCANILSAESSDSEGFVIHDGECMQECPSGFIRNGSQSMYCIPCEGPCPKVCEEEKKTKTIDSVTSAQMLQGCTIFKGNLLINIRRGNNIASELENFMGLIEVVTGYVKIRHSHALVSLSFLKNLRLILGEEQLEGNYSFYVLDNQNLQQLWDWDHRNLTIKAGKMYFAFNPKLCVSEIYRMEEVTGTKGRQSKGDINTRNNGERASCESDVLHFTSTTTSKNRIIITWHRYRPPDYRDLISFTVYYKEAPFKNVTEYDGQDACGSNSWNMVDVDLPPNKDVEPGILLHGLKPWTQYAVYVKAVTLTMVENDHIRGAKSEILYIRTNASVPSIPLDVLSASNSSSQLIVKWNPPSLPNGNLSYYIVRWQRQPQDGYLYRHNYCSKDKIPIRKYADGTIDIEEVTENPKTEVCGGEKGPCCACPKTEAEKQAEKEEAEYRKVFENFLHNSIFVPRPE
Sequence of Insulin-like growth factor 1 receptor (Homo sapiens) (P08069 741-1367 limits assumed): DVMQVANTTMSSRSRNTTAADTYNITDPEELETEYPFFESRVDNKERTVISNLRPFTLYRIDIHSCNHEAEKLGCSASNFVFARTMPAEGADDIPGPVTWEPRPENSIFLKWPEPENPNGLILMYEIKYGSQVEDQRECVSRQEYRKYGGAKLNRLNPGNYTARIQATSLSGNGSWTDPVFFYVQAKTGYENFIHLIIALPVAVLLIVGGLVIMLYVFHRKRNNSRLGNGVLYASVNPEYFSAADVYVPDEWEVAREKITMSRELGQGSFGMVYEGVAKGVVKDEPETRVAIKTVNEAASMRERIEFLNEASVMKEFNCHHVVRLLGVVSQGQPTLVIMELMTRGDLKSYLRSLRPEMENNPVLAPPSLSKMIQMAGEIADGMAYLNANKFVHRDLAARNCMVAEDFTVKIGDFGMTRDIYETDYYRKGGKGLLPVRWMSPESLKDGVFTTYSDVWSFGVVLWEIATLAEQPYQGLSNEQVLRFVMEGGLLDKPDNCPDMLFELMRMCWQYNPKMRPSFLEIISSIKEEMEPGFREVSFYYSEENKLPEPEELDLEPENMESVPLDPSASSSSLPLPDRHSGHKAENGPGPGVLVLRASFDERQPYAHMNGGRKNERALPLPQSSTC

The residual activity is the signal under treatment as a percentage of the control signal. In the case of `Cc1ccc(S(=O)(=O)/C=C/C#N)cc1`, the residual activity in [1] was 81%; in assay [2], 98%; in assay [3] it was 81%; in [4] it was 88%; in [5], 98%; in assay [6] it was 100%. Further, the residual activity came to 100% in [7], 108% in assay [8], 107% in assay [9] and 94% in assay [10].

Source of the values: ChEMBL document CHEMBL2218924, “A broad activity screen in support of a chemogenomic map for kinase signalling research and drug discovery” (Biochem J, 2013).
